Most compounds without a hit are left out; they make up all but 3.4% or so of the library.
AI-2 QS modul – modulators of Vibrio harveyi AI-2 quorum sensing system; Vibrio harveyi JMH597 AI-2 luminescence/OD600 ratio, 9 h; active compounds read low; strain lacks LuxN and CqsS sensors; 0 = neutral-control median; activity change, % at 7.5 µM; actives 0.4% (n = 300,000); in the data active = activity change below about -75%, passing the limit was not always enough;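 note: luminescence divided by OD600 gain over 9 h not by final OD600 alone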
HSF1 inhib – HSF1 inhibition. NIH3T3-HGL HSE-luciferase, MG132-induced, luminescence 8 h; active compounds read low. activity change, negative = inhibition, % at 7.5 µM (by protocol). actives 0.77% (n = 300,000). AID 2098;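 active = more than half of replicate wells show activity change below -50%, luminescence cut by over half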;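 note: luciferase reports HSF-1 transcriptional activity via heat shock element; 0% = median of DMSO wells and -100% = zero luminescence signal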
GAA850 FXN act – activators of GAA850 frataxin (FXN) promoter. HEK293 lucGAA850 FXN promoter luciferase reporter, 24 h; percent of 10 µM SAHA response. activation, % at 6 µM. actives 0.56% (n = 360,000);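 active = activation above the average of all compounds screened plus 3 SD, cutoff fixed separately per campaign, cut at about 7.5% in these data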;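 note: 0% = DMSO wells and 100% = 10 µM SAHA wells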
SMARCA2 activ – increases SMARCA2 function in MMTV reporter cells | MG213 cells, MMTV-luciferase reporter, dexamethasone, overnight | activation, % at 9.1 µM | actives 1% (n = 370,000); in the data active = activation above about 7.8%;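 note: 0% = vehicle wells and 100% = reference activator wells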
HSP90 refold inh – inhibitors of HSP90 luciferase refolding in rabbit reticulocyte lysate; luciferase refolding luminescence, 3 h; actives 0.91% (n = 290,000); AID 1789; inhibition, % at 5.6 µM;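 active = inhibition above the screen-wide mean plus 3 SD, computed separately per campaign, cut at about 16% in these data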;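 note: 0% = DMSO wells and 100% = 60 µM geldanamycin wells; inhibitors lower the luminescence because luciferase stays unfolded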
PG9 binder – small molecules binding HIV-1 gp120 antibody PG9; TR-FRET gp120-PG9 antibody binding; inhibition, % at 6.7 µM; actives 0.43% (n = 360,000); AID 624416; in the data active = inhibition above about 8.5%
GAA30 FXN cntr – counter-screen for GAA850 frataxin promoter activators: GAA30 promoter activation; activation, % at 6 µM; HEK293 lucGAA30 FXN promoter luciferase, 24 h; DMSO = 0%, 5 µM ipriflavone = 100%; shares compounds with GAA850 FXN act; actives 66% (n = 1,900);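 active = mean activation above the mean of solvent-only control wells plus 3 SD, cut at about 22% in these data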;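 note: counterscreen of GAA850 promoter hits where activity marks nonselective or luminescence artifacts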
GAA850 confirm – confirmation of GAA850 frataxin (FXN) promoter activators; shares compounds with GAA850 FXN act; HEK293 lucGAA850 FXN promoter luciferase reporter, 24 h; 100% = activation by SAHA; activation, % at 6 µM; actives 86% (n = 1,900);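 active = mean activation above a set limit taken from the primary screen, cut at about 8% in these data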;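 note: 0% = DMSO wells and 100% = 10 µM SAHA wells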
* = called active by the depositor; u = inconclusive; x = no result given.

SMILES	AI-2 QS modul	HSF1 inhib	GAA850 FXN act	SMARCA2 activ	HSP90 refold inh	PG9 binder	GAA30 FXN cntr	GAA850 confirm
COc1ccc(-c2ccc(=O)n(Cc3cc(=O)n4ccccc4n3)n2)cc1	24	-3	8.1*	-3	7	-1	20	8.8*
Cc1ccc(NC2=CC(=O)CC(C)(C)C2)c(N)c1	0	-3	4	6	3	0	x	x
Cc1ccc(-n2c(C)c(C)c3c(NCCO)ncnc32)cc1	17	9	7.9*	1	-6	0	89*	31*
COc1cc(/C=N\NC(=O)OC(C)(C)C)ccc1OC(=O)c1ccco1	6	3	3	0	1	0	x	x
COc1ccc(C(=O)/C=C/Nc2cccc(C)n2)cc1OC	14	17	11*	7	1	1	117*	46*
CCN(CC)S(=O)(=O)c1ccc2c(c1)C(=NO)c1cc(S(=O)(=O)N(CC)CC)ccc1-2	15	18	10*	-4	1	0	-11	19*
O=C(O)c1cccc(N/N=C/c2sc(N3CCOCC3)nc2-c2ccccc2)c1	23	-8	11*	5	6	-6	133*	39*
COc1ccc(/C=N/n2c(C)nc3ccccc3c2=O)cc1	28	-7	2	1	0	-3	x	x
CCOC(=O)c1ccc2nc(NC(=O)c3cccs3)sc2c1	2	21	5	5	1	-1	x	x
O=[N+]([O-])c1nn(-c2ccc3c(c2)OCCO3)n(O)c1=NCCCO	37	-2	0	0	4	0	x	x
CC(=Nc1ccc(Br)cc1)c1sc2ccccc2c1O	11	42	7.9*	2	-2	-2	116*	36*
COCCNC(=O)C1(C)CCN(C(=O)c2ccc3ccccc3n2)C1 (stereo not drawn)	x	x	0	-5	x	0	x	x
CNc1nc(N)c([N+](=O)[O-])c(NCc2ccccc2)n1	-9	-2	17*	-1	-2	-1	87*	32*
CC(C)(C)N1C(=O)[C@H]2[C@@H](c3ccc(Br)cc3)N3C(=O)N(c4cccc(F)c4)C(=O)[C@@]3(C)[C@H]2C1=O	14	1	8.8*	0	x	-1	34*	18*
Cc1cccc(NC(=O)Nc2ccc(C#N)cc2)n1	20	5	20*	4	-4	1	103*	105*
Nc1nc(SCc2ccc(Cl)cc2Cl)ns1	15	9	7.9*	0	5	1	50*	15*
N#Cc1ccc(Nc2nc(NCc3ccccc3)nc3ccsc23)cc1	x	x	9.5*	-4	x	-1	33*	13*
CSc1nsc2nc(=O)c(/C=C3\C(C)=Nc4ccc(C)cc43)c(N)n12	25	-9	-1	-4	1	0	x	x
O=C1C=CC(=O)c2c(O)c(N3CCN(CCOCCO)CC3)c(Br)c(O)c21	x	x	14*	5	x	3	-98	-30
COc1ccc(C2CC(C(F)(F)F)n3ncc(C(=O)NCC4CCCO4)c3N2)cc1OC (stereo not drawn)	9	-5	8.2*	1	0	0	9	11*
O=C(NNC(=S)Nc1ccccc1)Nc1ccccc1	-7	6	7.7*	6	-1	1	36*	11*
CN1CCCCC(NC(=O)c2cccc(C(F)(F)F)c2)C1=O (stereo not drawn)	x	x	x	-1	x	-1	x	x
CCCC[C@@H]1C(=O)N2N=C(c3ccccc3)c3ccccc3[C@H]2N2N=C(c3ccccc3)c3ccccc3[C@@H]12	x	x	x	-5	x	x	x	x
Cc1ccc(NC(=O)c2ccc([N+](=O)[O-])o2)cc1C	u	x	7.7*	8	2	0	56*	35*
COC(=O)c1ccc(CN(c2ccc(C(=O)O)c(O)c2)S(=O)(=O)c2ccc(Cl)c([N+](=O)[O-])c2)cc1	28	-4	-1	-2	2	-2	x	x

Compound activity from PubChem BioAssay.
